This is part of a sample that, as a whole, favours compounds with a hit. Of some 83,000 tested, about 20% had one in any assay.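 Cells were grown in 96-well plates and exposed to the test compound at a single concentration for 48 hours; results are reported as percent growth, with values below 10 considered active.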 Calls of active or inactive are those of the source.
System: MDA-MB-468 breast
Assay: NCI-60 one-dose screen, 48 h (100 = growth as untreated, 0 = no growth, -100 = all killed)
Conditions: 10 µM unless noted

SMILES	growth
O=C(Nc1ccccc1)Nc1cccc(Oc2nnc(Cl)c3ccccc23)c1	0.467% (active)
NNC(=O)CCCCl	96% (inactive)
Cc1ccc(C(=O)c2oc3ccc4c(C)cc(=O)oc4c3c2C)cc1	16% (inactive)
COC(=O)c1sc(-c2ccc(C)cc2)cc1O	99.5% (inactive)
CC1(C)CC[C@]23CC[C@]4(C)[C@H](CC[C@@H]5[C@@]6(C)C/C(=C/c7cccnc7)C(=O)C(C)(C)[C@@H]6CC[C@]54C)[C@H]2[C@H]1OC3=O	56.9% [100 µM] (inactive)
O=C(Nc1ccccc1)Nc1ccc(Nc2ncnc3sc4c(c23)CCCC4)cc1	96.9% (inactive)
CNC1=C([N+](=O)[O-])C(c2ccccc2O)C(C#N)=C(c2cccs2)O1 (stereo unspecified)	74.5% (inactive)
NC(=NC1C2CC3CC(C2)CC1C3)Nc1ccc(I)cc1 (stereo unspecified)	-3.88% (active)
Cc1c2c(cc[n+]1Cc1ccc(F)cc1)c1ccc(OCc3cccc(F)c3)cc1n2Cc1cccc(F)c1	-85.6% (active)
COc1cc(C2CC(c3ccccc3)=NN2C=O)ccc1Oc1nc2c(c(=O)n(C)c(=O)n2C)n1C (stereo unspecified)	63.9% (inactive)
C=CCn1c(SCC(=O)Nc2cccc(C(=O)/C=C/c3cc(OC)c(OC)c(OC)c3)c2)nc2ccccc2c1=O	35.3% (inactive)
CN(C)CCCOc1c(Br)cc(/C=C/C(=O)N(C)CCc2cc(Br)c(OCCCN(C)C)c(Br)c2)cc1Br	91.4% (inactive)
C/C(CCC(=O)O)=N/Nc1ccc([N+](=O)[O-])cc1	83.7% (inactive)
Oc1cccc2ccc(N/N=C/c3cc(CN4CCOCC4)c(O)c4ncccc34)nc12	-24.6% (active)
O=c1ccn2nc3ccccc3c2[nH]1	95.5% (inactive)
O=S(=O)(NCCCNc1cc(-c2cn(-c3ccccc3)nc2-c2cccc(O)c2)ccn1)c1cccc2ccccc12	-18.4% (active)
C#CCOc1cccc(Nc2ncnc3ccc(NC(=O)CCl)cc23)c1	-54% (active)
CCCCCCCCCCCCCCCCCCOP(=O)([O-])OC1CC[N+](C)(C)CC1	0% (active)
CCN(CC)CCCCCCNc1ccnc2cc(Cl)ccc12	61.1% (inactive)
C=C(C)[C@@H]1CCC[C@]2(C(=O)OC)CC[C@]3(C)[C@@H](CC[C@@H]4[C@@]5(C)CCCNC(C)(C)[C@@H]5CC[C@]43C)[C@@H]12	65.3% (inactive)
c1cc(CNC23CC4CC(CC(C4)C2)C3)cc(C[N+](Cc2cccc(CNC34CC5CC(CC(C5)C3)C4)c2)(Cc2cccc(CNC34CC5CC(CC(C5)C3)C4)c2)Cc2cccc(CNC34CC5CC(CC(C5)C3)C4)c2)c1 (stereo unspecified)	-47.1% [42 µM] (active)
CCN(CC)CCCC(C)NC(=S)N/N=C(\C)c1ccccn1 (stereo unspecified)	-7.86% (active)
CCN(CC)CCCNC(=O)c1c2c(n3ccccc13)C(=O)c1ncccc1C2=O	-70.1% (active)
COc1cc(/C=C2\Oc3cc(OCC(=O)c4ccccc4)ccc3C2=O)cc(OC)c1OC	97% (inactive)
C=C(C)C(=O)O[C@H]1C[C@@]2(C)OC(=CC2=O)/C(C)=C\[C@H]2OC(=O)C(=C)[C@H]12	-52.5% (active)
CCO/C=N/C1=C(C#N)C(c2ccc(Cl)cc2)c2c(c3ccccc3n(C)c2=O)O1 (stereo unspecified)	54% (inactive)

— PubChem BioAssay (NCI)
